# TIM10 inh – growth inhibitors of TIM10 yeast strain; S. cerevisiae TIM10 strain growth, BacTiter-Glo luminescence, 24 h; 1.4% of 330,000 active; inhibition, % at 10 µM; AID 463195;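 active = inhibition of 40% or more at the single tested concentration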;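 also: wild-type TIM10 isogenic control strain grown at permissive 25 °C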
# tim10-1 inh – inhibits growth of tim10-1 mutant yeast; S. cerevisiae tim10-1 ts strain growth, BacTiter-Glo, 24 h; inhibition, % at 20 µM; 2.2% of 330,000 active; AID 463190;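 active = inhibition of at least 40%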;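 also: mutant grown at 25 °C; 0% = DMSO wells with yeast and 100% = wells holding no yeast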
# tim23-1 inh – growth inhibitors of tim23-1 mutant yeast. S. cerevisiae tim23-1 growth, BacTiter-Glo luminescence, 24 h. inhibition, % at 20 µM. 1.3% of 330,000 active. AID 463212;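 active = growth inhibition of the mutant yeast at or above 50%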;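 also: temperature-sensitive mutant grown at 25 °C; plate controls were DMSO-treated mutant yeast for no effect and medium wells lacking yeast for full effect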
# SKKanGAS inh – inhibitors of SKKanGAS S. pyogenes growth in kanamycin (SK-promoter or general growth effect); BacTiter-Glo, 6 h; inhibition, % at 7.5 µM; 1.3% of 300,000 active; AID 1662;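 active = mean replicate score, as percent of positive control median, at least 50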;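 also: strain carries kanamycin resistance gene driven by streptokinase promoter and grows in 40 µg/ml kanamycin; loss of luminescence reflects streptokinase promoter inhibition or plain growth inhibition; 0% = median of DMSO wells and 100% = positive control at its reference dose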
# NLRP3 yeast inh – inhibitors of NALP3 inflammasome in yeast; Yeast reconstituted NLRP3/ASC/caspase-1, beta-gal luminescence, 24 h; inhibition, % at 10 µM; 0.39% of 330,000 active; AID 2825;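 active = inhibition of 50% or more; inactive = inhibition below 50%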;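 also: plate controls were induced DMSO wells for no effect and uninduced yeast grown without galactose for full effect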
# tim10-1 conf – tim10-1 yeast growth inhibition, confirmed | 56% of 7,400 active | S. cerevisiae tim10-1 ts strain growth, BacTiter-Glo, 24 h | inhibition, % at 20 µM | shares compounds with tim10-1 inh | AID 463213;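 active = inhibition of yeast growth at or above a set limit in either of two repeat tests at 20 µM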;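 also: tim10-1 mutant grown at permissive 25 °C to find synthetic lethal compounds; 0% = DMSO yeast wells and 100% = medium wells without yeast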
# An asterisk follows results filed as active; . = no result given. The list is not random: actives were taken first. Their share in the collection is about 4.6%.
SMILES,TIM10 inh,tim10-1 inh,tim23-1 inh,SKKanGAS inh,NLRP3 yeast inh,tim10-1 conf
C/C=C/c1ccc(OCC(=O)Nc2cc(S(=O)(=O)N3CCOCC3)ccc2N2CCCC2)c(OC)c1,17,12,16,-7,15,.
Cc1cc(C)n(-c2ccn(Cc3ccc(Cl)cc3Cl)c(=O)n2)n1,16,40*,43,-7,-1,28
COc1ccc(C(C(=O)NC2CCCCC2)N(C(=O)CCl)c2ccc(Cl)cc2)cc1 (configuration not stated),19,21,17,-7,1,.
COc1ccc(-c2oc3cccnc3c2/C=C/c2ccc(OC)c(OC)c2)cc1,18,41*,37,19,22,14
CCCCCCCCO,1,-13,-5,.,-4,.
CC(CCc1ccccc1)NC(=S)NC(=O)c1ccco1 (configuration not stated),20,8,44,4,29,.
Cc1nnc(Nc2ccc(F)cc2)c2ccccc12,10,12,6,8,14,.
Oc1ccccc1Oc1c(F)c(F)nc(N2CCCC2)c1F,39,38,37,22,24,.
CC(=O)Nc1ccc(NC(=O)COC(=O)/C(=C/c2ccccc2)n2nnnc2C)cc1,11,-3,4,-3,21,.
Cc1cc2nc(/C(C#N)=C\c3ccc(-c4ccccc4C(=O)O)o3)[nH]c2cc1C,10,46*,30,7,-1,39*
COc1cccc(C(=O)O/N=C(\N)c2ccccn2)c1,29,40*,33,-1,26,46*
O=C(N/N=C/c1ccccc1OCc1ccccc1Cl)c1cccnc1,30,16,31,2,17,.
COc1ccc(C(=O)c2sc3nc(-c4ccccc4)ccc3c2N)cc1,5,45*,20,.,14,19
O=C(c1cn(-c2ccccc2)nc1-c1cccc([N+](=O)[O-])c1)N1CCCCC1,24,48*,35,-14,4,34*
COc1ccc(/C=C2\SC(N)=NC2=O)cc1,4,10,15,1,20,.
COC(=O)c1cc(-c2ccc(OC)cc2)n[nH]1,5,3,9,3,32,.
CCCc1cc(=O)[nH]c(SCC(=O)Nc2sc3c(c2C#N)CCC(C)C3)n1 (configuration not stated),14,47*,21,16,-2,-8
COc1ccc(/C=c2\sc3nc(-c4ccccc4)c(-c4ccccc4)n3c2=O)cc1OC,15,22,11,6,-51,.
Cc1ccc(C)c(N2CCN(C(=O)c3ccc(CS(=O)Cc4cccc(Cl)c4)o3)CC2)c1 (configuration not stated),0,42*,13,-1,15,-11
COc1ccccc1N1CCN(C2CC(=O)N(c3cccc(Br)c3)C2=O)CC1 (configuration not stated),11,49*,27,2,18,36*
C=CCNC(=S)NNc1nc2c(c(=O)[nH]1)C1(CCCC1)Cc1ccccc1-2,34,48*,37,-17,-17,38*
Cc1cc(C(F)F)n2nc(C(=O)Nc3sc4c(c3C#N)CCC4)nc2n1,12,42*,28,11,-8,35*
CC(C)C(C(=O)N1CCN(Cc2ccccc2)CC1)c1ccccc1 (configuration not stated),32,50*,35,1,-31,35*
O=C(Oc1ccc2ccc(=O)oc2c1)c1ccco1,30,46*,31,2,14,20
CCC(C(=O)OCC(=O)Nc1cc(Cl)cc(Cl)c1)c1ccccc1 (configuration not stated),24,40*,29,53*,9,26
SMILES,TIM10 inh,tim10-1 inh,tim23-1 inh,SKKanGAS inh,NLRP3 yeast inh,tim10-1 conf
CCCCN(C(=O)CN1C(=O)C2CCCCC2C1=O)c1c(N)n(CCC)c(=O)[nH]c1=O (configuration not stated),0,5,-3,0,19,.
O=C(COc1ccc(Cl)cc1)OCC(=O)N1CCCc2ccccc21,18,23,22,3,16,.
COc1ccc(OC)c(CN2CCN(c3ccc(S(=O)(=O)N4CCCC4)cn3)CC2)c1,-3,16,15,.,3,.
C#CCOCCOCCOCCNc1nc(N2CCN(C(=O)[C@H](Cc3cc4ccccc4[nH]3)n3cc([C@@H](N)C(C)CC)nn3)CC2)nc(N2CCN(C(=O)[C@H](Cc3cc4ccccc4[nH]3)n3cc([C@@H](N)CC(C)C)nn3)CC2)n1 (some centres not stated),-2,0,7,4,9,.
Cc1ccc(CN2CCN(c3cccc4[nH]ccc34)CC2)cc1,10,31,20,-2,9,.
O=C1CCCN1CCC12CC3CC(CC(C3)C1)C2,12,41*,34,-10,28,5
Cc1noc(C)c1CC(=O)N1CCCC(C(=O)c2ccc(C(C)(C)C)cc2)C1 (configuration not stated),30,41*,16,2,13,22
CC(C)CN(C(=O)CSc1nc2ccccc2[nH]1)C1CCS(=O)(=O)C1 (configuration not stated),3,27,19,.,-6,.
S=C(Nc1ccccc1)N1N=CCC1c1ccccc1 (configuration not stated),12,46*,22,-5,6,25
O=C(Nc1ccc(Cl)c(Cl)c1)Oc1ccc(NC(=O)c2ccco2)cc1,19,44*,29,72*,2,26
CC1Cc2ccccc2N1C(=O)CN(C)CC(=O)Nc1ccc(F)cc1 (configuration not stated),11,11,33,.,24,.
O=C(CSc1nc2ccccc2[nH]1)N1c2ccccc2Sc2ccccc21,26,46*,37,31,5,20
O=C(Nc1ccc(N2CCN(c3ccc(C(F)(F)F)cn3)CC2)nc1)c1cccs1,-1,-17,-2,1,-13,.
COc1cc2ccccc2cc1C(=O)Nc1ccc(Cc2ccncc2)cc1,33,30,37,26,0,.
Cc1cc(SCC(=O)N/N=C/c2ccco2)nc2ccccc12,3,40*,28,0,6,15
CCOc1ccccc1OCCCC(=O)N1CCN(S(=O)(=O)c2ccc(C)cc2)CC1,11,41*,23,4,11,16
C/C(=N\NC(N)=S)C12CC3CC(CC(C3)C1)C2,26,43*,46,-7,11,-21
Fc1ccc(C(c2nnnn2C2CCCC2)N(Cc2ccco2)CC2CCCO2)cc1 (configuration not stated),39,52*,27,-4,8,42*
CCOC1(OCC)C(c2ccc(Cl)cc2)C(C#N)(C#N)C1(OCC)OCC (configuration not stated),7,47*,30,-5,-3,26
N#Cc1ncc(Cc2ccccc2)nc1C#N,0,41*,28,12,27,38*
